For 22 molecules, Potency results are on record in PubChem BioAssay (Tox21).

A short description of assay [1]: cAMP Responsive Elements (CRE) small molecule antagonists, cell-based qHTS assay: qHTS cell viability counter screen (AID 2060913). Also: nearly all actives have a fitted effect of over 40% in size. The procedure, abridged:
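Cytotoxicity counter screen multiplexed with the CRE-bla antagonist read: HEK293T cells in DMEM with dialyzed FBS and 25 mM HEPES were treated 3 hrs under 0.25 uM final NKH477, then viability measured by CellTiter-Glo luminescence.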

The nature of assay [2]: cAMP Responsive Elements (CRE) small molecule agonists, cell-based qHTS assay: qHTS cell viability counter screen (AID 2060914).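 Also: viability read after 3 h of compound exposure; nearly all actives have a fitted effect of over 50% in size.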 The procedure, abridged:
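CRE-bla HEK 293T cells, plated 18 h at 37 °C, were exposed to compounds for 3 h at 37 °C/5% CO2. Viability was then measured in the same wells by CellTiter-Glo luminescence after 30 min at room temperature.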

Inconclusive results are not listed. Entries that show only a call come without a potency. Calls of active or inactive are those of the source. Calls follow the shape of the dose curve; as a rule, active = well fitted cell-killing curve with a large enough effect in the repeat runs; inconclusive = weak or mixed curves, or effect the other way; inactive = flat fitted curve, though single readings scatter.

`CCC(C)(C)C1CCCCC1OC(C)=O` (centres undefined): the Potency entry in assay [1] and in assay [2] was “inactive” in each case.
`Nc1cc(Cl)c(O)c(Cl)c1`: the Potency entry in assay [1] and in assay [2] was “inactive” throughout.
For `CCCN[C@H]1CCc2nc(N)sc2C1`, the Potency entry in assay [1] and in assay [2] was “inactive” each time.
With `Oc1c(Cl)ccc(Cl)c1Cl`, the Potency entry in assay [1] and in assay [2] was “inactive” in each case.
Turning to `O=C(O)c1cc2ccccc2nc1C(=O)O`, the Potency result in assay [1] and in assay [2] was “inactive” each time.
Take `CCCCCCCCCCCCCCO`: the Potency result in assay [1] and in assay [2] was “inactive” in each case.
Take `CC1C(C)(C)C2=C(C(=O)CCC2)C1(C)C` (centres undefined): the Potency result in assay [1] and in assay [2] was “inactive” in each case.
As for `NC1CCN(c2nc3c(cc2F)c(=O)c(C(=O)O)cn3-c2ccc(F)cc2F)C1` (centres undefined), the Potency entry in assay [1] and in assay [2] was “inactive” in each case.
Consider `O=C1c2ccccc2C(=O)c2c(O)ccc(O)c21`, for which the Potency result in assay [1] and in assay [2] was “inactive” throughout.
Consider `Cn1cnc2ncnc(N)c21`, for which the Potency result in assay [1] and in assay [2] was “inactive” each time.
Consider `CC(=O)Nc1ccc(C)cc1`, for which the Potency result in assay [1] and in assay [2] was “inactive” throughout.
`O=Cc1ccccc1O`: the Potency entry in assay [1] and in assay [2] was “inactive” throughout.
Regarding `Nc1c2c(nc3ccccc13)CCCC2O` (centres undefined), the Potency result in assay [1] and in assay [2] was “inactive” in each case.
For the molecule `CC[N+](C)(CC)CCOC(=O)C1c2ccccc2Oc2ccccc21`, the Potency result in assay [1] and in assay [2] was “inactive” each time.
For `O=C(O)c1ccc(Cl)cc1Cl`, the Potency entry in assay [1] and in assay [2] was “inactive” throughout.
Regarding `c1ccc(CCNc2nc(-c3ccccc3)cs2)cc1`, the Potency entry in assay [1] and in assay [2] was “inactive” each time.
On to `O=C1NC(c2ccccc2)(c2ccccc2)C(=O)N1COP(=O)(O)O`, for which the Potency entry in assay [1] and in assay [2] was “inactive” each time.
For the molecule `C#CC(O)C(CC)CCCC` (centres undefined), the Potency result in assay [1] and in assay [2] was “inactive” throughout.
Turning to `O=[N+]([O-])c1ccc(CO)cc1`, the Potency result in assay [1] and in assay [2] was “inactive” in each case.
Regarding `Nc1ccc2c(c1)C(=O)c1ccccc1C2=O`, the Potency entry in assay [1] and in assay [2] was “inactive” each time.
On to `CCCCCCOC(=O)CCCCC`, for which the Potency result in assay [1] and in assay [2] was “inactive” each time.
Take `CCCCCCCCCCCCCC(=O)OCC`: the Potency result in assay [1] and in assay [2] was “inactive” each time.
